Experimental data taken from PubChem BioAssay (NCI).
Compounds without any hit were thinned out: in the full panel of roughly 83,000, 20% have a hit.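 Negative percent growth values reflect cell death: -40 means 40% of the cells present at the start died, and -100 means all died.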 Active and inactive are the calls of the source. Rule for the calls: active = growth percent below 10; inactive = the rest.

Experiments:
Experiment in all cases: NCI-60 one-dose screen, 48 h (100 = growth as untreated, 0 = no growth, -100 = all killed)
Conditions in all cases: 10 µM unless noted
HCT-15 colon = test system: HCT-15 colon
HT29 colon = test system: HT29 colon
SNB-75 CNS = test system: SNB-75 CNS
SNB-19 CNS = test system: SNB-19 CNS
U251 CNS = test system: U251 CNS
SK-MEL-5 melanoma = test system: SK-MEL-5 melanoma
UACC-62 melanoma = test system: UACC-62 melanoma
LOX IMVI melanoma = test system: LOX IMVI melanoma
SK-MEL-28 melanoma = test system: SK-MEL-28 melanoma

Measured: growth

O=C(CCCCC(=O)N/N=C\c1ccccc1O)N/N=C\c1ccccc1O
active: SK-MEL-5 melanoma -14.9%
inactive: HCT-15 colon 21% | HT29 colon 69.1% | SNB-75 CNS 69.6% | SNB-19 CNS 38.9% | U251 CNS 26.4% | UACC-62 melanoma 13.5% | LOX IMVI melanoma 26.2% | SK-MEL-28 melanoma 48.3%

O=C(CN1C(=O)/C(=C/c2ccc(Cl)cc2)SC1=S)NCCCN1CCOCC1
inactive: HCT-15 colon 93.1% | HT29 colon 114% | SNB-75 CNS 92.8% | SNB-19 CNS 97.9% | U251 CNS 98.4% | SK-MEL-5 melanoma 95.7% | UACC-62 melanoma 97% | LOX IMVI melanoma 90.5% | SK-MEL-28 melanoma 101%

NC(=O)c1cc(I)ccc1NC(=O)/C=C/c1ccccc1Cl
active: HT29 colon 8.09% | SNB-75 CNS -14.5% | SK-MEL-5 melanoma 3.33%
inactive: HCT-15 colon 17.8% | SNB-19 CNS 31.9% | U251 CNS 21.8% | UACC-62 melanoma 37.8% | LOX IMVI melanoma 50.7% | SK-MEL-28 melanoma 38%

O=C(COc1cccc(/C=C2\CSc3ccccc3C2=O)c1)Nc1nccs1
active: LOX IMVI melanoma -100% | SK-MEL-28 melanoma -0.13%
inactive: HCT-15 colon 75.5% | HT29 colon 15.9% | SNB-75 CNS 22.2% | SNB-19 CNS 79.5% | U251 CNS 41.8% | UACC-62 melanoma 64.1%

O=C1Nc2cc(-c3ccc(O)cc3)ccc2/C1=C/c1ccc[nH]1
inactive: SNB-75 CNS 19% | SNB-19 CNS 27.8% | U251 CNS 18.9% | UACC-62 melanoma 15.7% | SK-MEL-28 melanoma 23.6%
active: HCT-15 colon 7.26% | HT29 colon 8.88% | SK-MEL-5 melanoma -17.3% | LOX IMVI melanoma -6.81%

CCOC(=O)n1cc(-c2nonc2-c2cn(C)c3ncccc23)c2ccccc21
inactive: HCT-15 colon 60.2% | HT29 colon 79.5% | SNB-75 CNS 61.6% | SNB-19 CNS 89.3% | U251 CNS 83.2% | UACC-62 melanoma 64.6% | LOX IMVI melanoma 84.3% | SK-MEL-28 melanoma 104%

COc1cc(/C=C/c2cc(/C=C/c3ccc(O)c(OC)c3)n(-c3c(C)cccc3C)c(=O)n2)ccc1O
inactive: SNB-19 CNS 13.9%
active: HCT-15 colon 8.19% | HT29 colon -37.8% | SNB-75 CNS -12.4% | U251 CNS 2.81% | UACC-62 melanoma -11.3% | LOX IMVI melanoma 0.0749% | SK-MEL-28 melanoma 0.867%

Clc1ccc2c(NCCCCNc3nc(N4CCOCC4)nc4ccccc34)ccnc2c1
inactive: HCT-15 colon 22.9% | SNB-75 CNS 79% | SNB-19 CNS 14.7% | UACC-62 melanoma 99.1% | SK-MEL-28 melanoma 119%
active: HT29 colon -26.4% | U251 CNS -59.6% | LOX IMVI melanoma -66.6%

Clc1ccc2c(NCCNc3nc(N4CCCCC4)nc4ccccc34)ccnc2c1
active: HCT-15 colon -30.1% | HT29 colon -28% | SNB-75 CNS -23.2% | U251 CNS -81.7% | UACC-62 melanoma -90.7% | LOX IMVI melanoma -83.6% | SK-MEL-28 melanoma -79.2%
inactive: SNB-19 CNS 13.2%

CC(=O)OCCC/C(=C/c1cc2ccccc2c2ccccc12)[N+](=O)[O-]
active: HCT-15 colon -81.8% | HT29 colon -44.7% | SNB-75 CNS -93.6% | SNB-19 CNS -91.1% | U251 CNS -95.4% | UACC-62 melanoma -90.2% | LOX IMVI melanoma -70.6% | SK-MEL-28 melanoma -99.5%

Oc1cccc(-c2nc(N3CCOCC3)c3c4c(sc3n2)CCCC4)c1
active: SNB-75 CNS 7.14%
inactive: HCT-15 colon 49.1% | HT29 colon 94.7% | SNB-19 CNS 62.3% | U251 CNS 52.7% | SK-MEL-5 melanoma 46.6% | UACC-62 melanoma 43.8% | LOX IMVI melanoma 50% | SK-MEL-28 melanoma 57.8%

O=C(COc1cccc(/C=C2\COc3ccccc3C2=O)c1)Nc1nccs1
active: HCT-15 colon -17.9% | HT29 colon -28.7% | LOX IMVI melanoma -96.8% | SK-MEL-28 melanoma -68.3%
inactive: SNB-75 CNS 77.3% | SNB-19 CNS 73.5% | U251 CNS 22.6% | SK-MEL-5 melanoma 52.3% | UACC-62 melanoma 78.2%

CCOC(=O)c1sc2nc(-c3cccc(O)c3)nc(N3CCOCC3)c2c1C
inactive: HCT-15 colon 43.7% | HT29 colon 98.2% | SNB-75 CNS 21.1% | SNB-19 CNS 69.2% | U251 CNS 58.5% | SK-MEL-5 melanoma 52.7% | UACC-62 melanoma 71.8% | LOX IMVI melanoma 57.3% | SK-MEL-28 melanoma 63.7%

CC(=O)O[C@H]1[C@@H]2OC(=O)C(CSc3ccccc3)[C@@H]2C[C@H]2O[C@]2(C)CC/C=C(\C)CCC[C@@H]1C (some centres not stated)
inactive: HCT-15 colon 12.8% | HT29 colon 19.5% | SNB-75 CNS 37.1% | SNB-19 CNS 68% | U251 CNS 51.6% | SK-MEL-5 melanoma 47% | UACC-62 melanoma 38.3% | LOX IMVI melanoma 28.4% | SK-MEL-28 melanoma 37.7%

COC(=O)c1ccc(NC(=O)c2ccc(-c3cccc([N+](=O)[O-])c3)o2)cc1
inactive: HCT-15 colon 101% | HT29 colon 103% | SNB-75 CNS 82.4% | SNB-19 CNS 94.4% | U251 CNS 100% | UACC-62 melanoma 95.5% | LOX IMVI melanoma 96.1% | SK-MEL-28 melanoma 100%

CN1CCN(c2ccc3nc(-c4ccc(OCCCCN5CCN(CCCCN6C(=O)c7cccc8cccc(c78)C6=O)CC5)cc4)[nH]c3c2)CC1
inactive: HCT-15 colon 76.2% | HT29 colon 60.3% | SNB-75 CNS 36.4% | SNB-19 CNS 84.2% | U251 CNS 64.8% | SK-MEL-5 melanoma 69.1% | UACC-62 melanoma 95.4% | LOX IMVI melanoma 47.1% | SK-MEL-28 melanoma 24.6%

CN1C(=O)C2(SCC(C(=O)NCc3ccccc3)N2C(=O)C2CCCCC2)c2ccccc21 (configuration not stated)
inactive: HCT-15 colon 99.2% | HT29 colon 102% | SNB-75 CNS 47.2% | SNB-19 CNS 98.5% | U251 CNS 98.3% | UACC-62 melanoma 93.4% | LOX IMVI melanoma 91.6% | SK-MEL-28 melanoma 113%

CN1CCN(c2ccc(Nc3c4ccccc4nc4ccccc34)cc2)CC1
inactive: HCT-15 colon 99.3% | HT29 colon 103% | SNB-75 CNS 96.8% | SNB-19 CNS 107% | U251 CNS 99.8% | SK-MEL-5 melanoma 102% | UACC-62 melanoma 109% | LOX IMVI melanoma 105% | SK-MEL-28 melanoma 109%

O=C(/C=C/c1ccc(C(F)(F)F)cc1)Nc1ccc(C=C2c3ccccc3C(=O)c3ccccc32)cc1
inactive: HCT-15 colon 47.4% | HT29 colon 46.5% | SNB-75 CNS 46.6% | SNB-19 CNS 66.5% | U251 CNS 33.8% | UACC-62 melanoma 52.2% | LOX IMVI melanoma 76.7% | SK-MEL-28 melanoma 60.2%

Cc1ccc2c(C(C[N+](=O)[O-])c3ccccc3)c(-c3ccccc3)[nH]c2c1 (configuration not stated)
active: HT29 colon 0.357% [9.5 µM] | SNB-75 CNS -6.93% [9.5 µM]
inactive: HCT-15 colon 18.8% [9.5 µM] | SNB-19 CNS 37.4% [9.5 µM] | U251 CNS 25% [9.5 µM] | UACC-62 melanoma 38% [9.5 µM] | LOX IMVI melanoma 28.5% [9.5 µM] | SK-MEL-28 melanoma 49.3% [9.5 µM]

Cc1nn(-c2ccc(F)cc2)c2ncnc(Oc3ccc(NC(=O)Nc4ccc(Cl)c(C(F)(F)F)c4)cc3)c12
inactive: HCT-15 colon 111% | HT29 colon 109% | SNB-75 CNS 88.1% | SNB-19 CNS 98.9% | U251 CNS 97.9% | UACC-62 melanoma 96.6% | LOX IMVI melanoma 99.4% | SK-MEL-28 melanoma 102%

CCCSc1ccc2nc(NC(=O)OC)[nH]c2c1
inactive: HCT-15 colon 18.1% | SNB-75 CNS 22.4% | SNB-19 CNS 29.9% | U251 CNS 14.1% | UACC-62 melanoma 27.6% | LOX IMVI melanoma 50.1% | SK-MEL-28 melanoma 53.7%
active: HT29 colon 2.84%

NC(N)=N/N=C(/c1ccccc1)c1ccc(F)cc1
inactive: HCT-15 colon 10.3% | SNB-75 CNS 18% | SNB-19 CNS 26.8% | LOX IMVI melanoma 18.6% | SK-MEL-28 melanoma 35.1%
active: HT29 colon -1.2% | U251 CNS 4.79% | UACC-62 melanoma 4.05%

CC[C@@H](C(=O)[C@@H](C)[C@@H](O)[C@H](C)[C@@H]1O[C@@H]([C@@H](CC)C(=O)O)CC[C@@H]1C)[C@H]1OC2(C=C[C@@H](O)[C@]3(CC[C@@](C)([C@H]4CC[C@](O)(CC)[C@H](C)O4)O3)O2)[C@H](C)C[C@@H]1C (some centres not stated)
active: SNB-75 CNS -28.8% | SNB-19 CNS -33.7% | U251 CNS 0.353% | UACC-62 melanoma -96.2% | LOX IMVI melanoma 8.3% | SK-MEL-28 melanoma -89.8%
inactive: HCT-15 colon 19.8% | HT29 colon 13.5%

COc1ccc(C2CC(c3ccc(Cl)cc3)=NN2/C=C2\SC(=S)N(NC(=O)Cc3ccccc3Nc3c(Cl)cccc3Cl)C2=O)cc1 (configuration not stated)
inactive: HCT-15 colon 68.7% | HT29 colon 57.7% | SNB-75 CNS 58.4% | SNB-19 CNS 18.2% | U251 CNS 54.1% | SK-MEL-5 melanoma 81.9% | UACC-62 melanoma 63.2% | LOX IMVI melanoma 26.9% | SK-MEL-28 melanoma 92.1%

O=C1NC(=O)C(c2ccc(Cl)cc2Cl)N1 (configuration not stated)
inactive: HCT-15 colon 108% | HT29 colon 106% | SNB-75 CNS 92.7% | SNB-19 CNS 97.1% | U251 CNS 103% | UACC-62 melanoma 97.7% | LOX IMVI melanoma 104% | SK-MEL-28 melanoma 112%

Cc1ccc2c(C(C[N+](=O)[O-])c3ccco3)c(-c3ccccc3)[nH]c2c1 (configuration not stated)
active: HT29 colon 5.24% | SNB-75 CNS -5.04%
inactive: HCT-15 colon 19.5% | SNB-19 CNS 38.5% | U251 CNS 25.8% | UACC-62 melanoma 35.1% | LOX IMVI melanoma 23.5% | SK-MEL-28 melanoma 60.3%

O=c1c(F)cn(Cc2ccccc2CCl)c(=O)n1Cc1ccccc1CCl
active: HCT-15 colon -57.6% | HT29 colon -83.7% | SNB-75 CNS -5.72% | SNB-19 CNS -23% | U251 CNS -71.6% | SK-MEL-5 melanoma -100% | UACC-62 melanoma -82.6% | LOX IMVI melanoma -81.7% | SK-MEL-28 melanoma -65%

NS(=O)(=O)c1ccc(CN=C2NC(=O)S/C2=C\c2ccc(Br)cc2)cc1
inactive: HCT-15 colon 103% | HT29 colon 105% | SNB-75 CNS 89.1% | SNB-19 CNS 97.7% | U251 CNS 97.9% | UACC-62 melanoma 93.3% | LOX IMVI melanoma 100% | SK-MEL-28 melanoma 100%

CN(Cc1cc(Cl)cc(Cl)c1O)Cc1cc(Cl)cc(Cl)c1O
inactive: HCT-15 colon 40.5% | HT29 colon 94.1% | SNB-75 CNS 75.5% | SNB-19 CNS 73.3% | U251 CNS 58.6% | UACC-62 melanoma 64.8% | LOX IMVI melanoma 57.7% | SK-MEL-28 melanoma 86.9%
